Records with an inconclusive call do not appear. Active and inactive are the calls of the source. Calls come from the whole dose curve; as a rule, active = well fitted inhibition curve with a large enough effect; inconclusive = small, poorly fitted or top-dose-only effect; inactive = no such curve, though single readings can be large or run the other way.
The compounds below were run against Luciferin 4-monooxygenase (Photinus pyralis) (UniProt P08659) (assay: Confirmatory firefly luciferase (FLuc) qHTS assay for identification of artifact compounds). Details: purified FLuc enzyme, luminescence, 5 min; series mostly up to 38.9 µM; activity change, negative = inhibition: at the top concentration.
Source text: PI: Alexander Tropsha Ph.D. UNC Eshelman School of Pharmacy University of North Carolina, Chapel Hill, North Carolina Hits from high-throughput screening (HTS) of chemical libraries are often false positives due to their interference with the assay detection technology. In response to this problem, we generated the largest publicly available library of chemical liabilities and developed a free webtool to predict HTS artifacts, both of which are described herein. More specifically, we generated, curated, and integrated HTS datasets for thiol reactivity, redox activity, and luciferase (firefly and nano) activity. Using these curated datasets, we developed and validated several Quantitative Structure-Interference Relationship (QSIR) models to predict nuisance behavior. […] These models were employed for virtual profiling of the National Center for Advancing Translational Science's (NCATS) in-house library, and 256 compounds for each assay were selected for the experimental validation of nuisance behavior. The BA for these external predictions ranged from 58 to 78% for compounds within the applicability domains of the models. […] The models developed in this study, along with aggregation models previously developed by our group (SCAM Detective) were implemented in "Liability Predictor," an online tool which may be used as part of chemical library design or for triaging HTS hits. Both the models and the curated datasets are publicly available at https://liability.mml.unc.edu/.
PROTOCOL TABLE SEQUENCE No. (e.g., 1, 2, 3, etc.); […] (e.g., Cells, Incubation, Reagent, etc.); VALUE; DESCRIPTION. 1; Reagent; 3 uL; Luciferase substrate mixture. 2; Compounds and control; 16 nL; Kalypsis pin tool (Wako USA) equipped with a 1536-well pin head. 3; Incubation; 15 min. 4; Reagent; 1 uL; Luciferase enzyme. 5; Incubation; 5 min. 6; Detection; Luminescence, ViewLux microplate reader. NOTES (numbers refer to Sequence numbers above) 1. 3 uL of luciferase substrate mixture containing D-luciferin and ATP (final concentrations of 10 uM and 10 uM, respectively) in assay buffer (10 mM Mg-acetate, 0.01% Tween-20, 0.05% bovine serum albumin, 50 mM Tris acetate, pH 7.6) was dispensed into all wells of a 1536-well assay plate (solid-bottom white plate; Greiner Bio One, Monroe, NC). 2. A Wako Pin-tool (Wako Automation, Richmond, VA) was used to transfer 16 nL of compounds (consisting of 7-plates in qHTS format, final concentration range 18.3 nM to 114 uM) or control PTC124 (final concentration range 1.22 nM to 40 uM). 3. 15 min. incubation at room temperature protected from light. 4. 1 uL of luciferase enzyme (final concentration 10 nM, Photinus pyralis luciferase) or buffer was dispensed for a final assay volume of 4 uL. 5. Plates were centrifuged (121xg, 15 seconds) and incubated for 5 minutes. 6. Samples were read for luminescence on a ViewLux CCD imager (PerkinElmer). Data were normalized to no-enzyme (0% activity) and no-inhibitor (DMSO; 100%) controls and the resulting percent inhibition data were fitted to a 4-parameter Hill equation using NCATS in-house software.
In the case of O=C(Nc1ccc(Br)cc1)c1cc(-c2cccs2)nc2ccccc12, the “activity change, negative = inhibition” value was -3.02% (inactive).
In the case of CCN(C(=O)Cn1nc(Cc2cccnc2)c2ccccc2c1=O)c1cc(C)ccc1C, the “activity change, negative = inhibition” value was 3.67% (inactive).
In the case of O=C(Nc1cc(Cl)ccc1Cl)c1cc(S(=O)(=O)NCCc2ccccc2)ccc1F, the “activity change, negative = inhibition” value was -1.97% (inactive).
With CCCc1cc(=O)[nH]c(Nc2cc(C)ccc2OC)n1 the “activity change, negative = inhibition” value was -0.205% (inactive).
With CCCn1c(-c2cccc(Br)c2)nc2ccccc21 the “activity change, negative = inhibition” value was -3.37% (inactive).
With O=C(O)CCCC/C=C\C[C@@H](O)/C=C/C=C/C=C\[C@@H](O)CCCC(=O)O the activity change, negative = inhibition was -5.27% [at 0.322 µM] (inactive).
O=C=Nc1ccc(Cc2ccc(N=C=O)cc2)cc1 was tested, and the “activity change, negative = inhibition” value was 5.75% (inactive).
In the case of CC1(C)OC2CC(=O)OCC23C1CC(=O)C1(C)C3CC[C@@]2(C)[C@H](c3ccoc3)OC(=O)C3OC312 (stereo not given in full), the “activity change, negative = inhibition” value was 3.02% (inactive).
With CC1=C(C(=O)Nc2ccc(Cl)cc2)C(c2ccccc2C)n2ncc(C(=O)Nc3ccc(C)cc3)c2N1 (stereo not given) the “activity change, negative = inhibition” value was 1.58% (inactive).
In the case of CCC(=O)N1CCCc2cc(S(=O)(=O)N3CCC(C(=O)Nc4ccccc4CC)CC3)ccc21, the “activity change, negative = inhibition” value was 3.23% (inactive).
With Cc1ccc(NC(=O)c2ccc3[nH]c(C)cc(=O)c3c2)cc1 the “activity change, negative = inhibition” value was 1.25% (inactive).
With Cc1cn(C)c(CC(=O)N2CCN(c3ccccc3F)CC2)c1C(=O)O the “activity change, negative = inhibition” value was 3.91% (inactive).
In the case of COC(=O)CN1C(=O)[C@@H]2[C@H](C1=O)[C@@H]1CC(C(=O)OC)=C[C@@H](C(=O)OC)C3C1=C(C(=O)C31CCCCC1)[C@@H]2C (stereo not given in full), the “activity change, negative = inhibition” value was -1.19% (inactive).
CC(CCc1ccccc1)NC(=O)Cn1c(=O)nc(-c2ccccc2F)c2cc(Cl)ccc21 (stereo not given) was tested, and the “activity change, negative = inhibition” value was -4.2% (inactive).
For COC(=O)c1scc(-c2ccc(C)cc2)c1S(=O)(=O)Nc1ccc(NC(C)=O)cc1, the “activity change, negative = inhibition” value was 1.57% (inactive).
COc1ccc(OC)c(NC(=O)CC(=O)Nc2ccc3nc4n(c(=O)c3c2)CCCCC4)c1 was tested, and the “activity change, negative = inhibition” value was 20.1% (inactive).
In the case of C=CCNc1nnc(-c2cccc3ccccc23)o1, the “activity change, negative = inhibition” value was -0.572% (inactive).
For Cc1cccc(C(=O)Nc2ccc(-c3nc4ncccc4o3)cc2C)c1, the “activity change, negative = inhibition” value was -3.06% (inactive).
COc1ccc(OC(=O)c2nc(SCc3ccccc3C)ncc2Cl)cc1 was tested, and the “activity change, negative = inhibition” value was 10.8% (inactive).
Cc1ccc(C2C=C(c3ccccc3)Nc3nc(NS(=O)(=O)c4ccccc4)nn32)cc1 (stereo not given) was tested, and the “activity change, negative = inhibition” value was -2.75% (inactive).
In the case of CCCCNS(=O)(=O)c1ccc2nc(-c3cccnc3)cc(C(=O)NCCC)c2c1, the “activity change, negative = inhibition” value was -2.26% (inactive).
With COc1cc(=O)n2c(c1C(=O)N(C)Cc1nccs1)CCN(Cc1cc(C)cc(C)c1)CC2 the “activity change, negative = inhibition” value was 2.07% (inactive).
CCOc1ccc(OCC(=O)NCCS(=O)(=O)N2CCN(c3cccc(Cl)c3)CC2)cc1 was tested, and the “activity change, negative = inhibition” value was 0.265% (inactive).
COc1ccc(-c2c3c(=O)n(C)c(=O)n(C)c3c3n2-c2ccccc2NC3c2ccccc2OC)cc1 (stereo not given) was tested, and the “activity change, negative = inhibition” value was -5.6% (inactive).
O=S(=O)(Nc1cccc2cccnc12)c1ccccc1 was tested, and the “activity change, negative = inhibition” value was 13.1% (inactive).
For COc1ccc2cc3cc(C(=O)N4CCN(c5ccccc5F)CC4)oc3nc2c1, the “activity change, negative = inhibition” value was -0.424% (inactive).
With CN[C@@H]1[C@@H](O[C@H]2O[C@H](CO)[C@@H](N)[C@H](O)[C@H]2O)O[C@H]2C[C@@H](N)[C@@H](O[C@H]3[C@H](O)[C@@H](O)[C@H](N)C[C@@H]3N)O[C@@H]2[C@@H]1O the “activity change, negative = inhibition” value was -2.91% [at 13.1 µM] (inactive).
CCCCN(C)CCCNC(=O)CN1C(=O)COc2ccc(S(=O)(=O)N3CCC(C)CC3)cc21 was tested, and the “activity change, negative = inhibition” value was 12.2% (inactive).
In the case of CCCCCCCCCCCCCCCC(=O)N[C@@H](COP(=O)(O)O)C(=O)O, the “activity change, negative = inhibition” value was 3.09% (inactive).
Nc1ccc(F)cc1F was tested, and the “activity change, negative = inhibition” value was -3.57% (inactive).
In the case of NCCCNCCCCNCCCNC(=O)CCc1ccc(O)cc1, the activity change, negative = inhibition was 2.14% [at 7.25 µM] (inactive).
For Cc1ccc2oc(C(=O)Nc3ccc(S(=O)(=O)N(C)c4ccccc4)cc3)cc(=O)c2c1, the “activity change, negative = inhibition” value was 1.46% (inactive).
O=C(O)C1CC2CCCCC2N1C(=O)c1ccc(Cl)cc1 (stereo not given) was tested, and the “activity change, negative = inhibition” value was 4.1% (inactive).
Cc1ccc(-c2nc3scc(CCNS(=O)(=O)c4ccc(F)c(C)c4)n3n2)cc1 was tested, and the “activity change, negative = inhibition” value was -3.25% (inactive).
COc1cccc(-c2nnc(Nc3nc4ccc(OC)cc4s3)o2)c1 was tested, and the “activity change, negative = inhibition” value was 1.25% (inactive).
In the case of COc1ccc(-c2noc(N3CCC(C(=O)N4CCN(c5cccc(C)c5C)CC4)CC3)n2)cc1, the “activity change, negative = inhibition” value was 60.8% (inactive).
For COc1ccc(-n2c(=O)c3ccc(C(=O)NCc4ccc(C)cc4)cc3n(Cc3ccc(Cl)cc3)c2=O)cc1, the “activity change, negative = inhibition” value was 10.2% (inactive).
For Cc1ccc(-c2nc(S(=O)(=O)c3ccc(C)cc3)c(N3CCCCC3)o2)cc1, the “activity change, negative = inhibition” value was -2.08% (inactive).
In the case of COc1ccc(NC(=O)Cn2c(=O)n(CCc3ccccc3)c(=O)c3c4c(sc32)CCCC4)cc1, the “activity change, negative = inhibition” value was 2.55% (inactive).
COc1ccc(C2C(C(=O)Nc3ccccc3)=C(C)Nc3c(C(=O)Nc4ccccc4)cnn32)cc1 (stereo not given) was tested, and the “activity change, negative = inhibition” value was -1.87% (inactive).

From PubChem BioAssay AID1845227 (National Center for Advancing Translational Sciences (NCATS), 2023)
